Test results reported in PubChem BioAssay AID588342 (National Center for Advancing Translational Sciences (NCATS), 2011).
Values joined by “and” are separate entries in the source; they are usually repeats but may differ in a detail not shown here. Equal values may be shown once. The whole screen tested about 360,000 compounds, of which about 25,000 (6.9%) were called active. Another 9% or so got no clear call; they are omitted. Calls follow the shape of the dose curve; as a rule, active = well fitted inhibition curve with a large enough effect; inconclusive = small, poorly fitted or top-dose-only effect; inactive = flat fitted curve, though single readings scatter. What follows is part of a selection rich in actives, with near analogues and random picks from the rest. Some compounds were tested as several samples or in several runs, with calls that do not always agree.

What follows are molecules tested against Luciferin 4-monooxygenase (Photinus pyralis) (UniProt P08659) (assay: qHTS profiling assay for firefly luciferase inhibitor/activator using purifed enzyme and Km concentrations of substrates (counterscreen for miR-21 project)). Conditions: purified FLuc, luminescence inhibition; series mostly up to 57.5 µM; activity change, negative = inhibition: at the top concentration.
Summary of the method: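 Purified P. pyralis luciferase, 10 nM final, with Km-level 10 uM D-luciferin and 10 uM ATP in 50 mM Tris acetate pH 7.5, 10 mM Mg acetate, 0.01% Tween-20, 0.05% BSA; 6-point qHTS titration about 60 µM downward; luminescence read.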
Also: nearly all actives have a fitted effect of over 55% in size.
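For activity change, negative = inhibition in this document: plate controls were vehicle for no effect and reference inhibitor for full effect.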
Potency is read from the fitted curve at half-maximal effect.

Luciferin 4-monooxygenase (Photinus pyralis), sequence (P08659 whole entry, looked up): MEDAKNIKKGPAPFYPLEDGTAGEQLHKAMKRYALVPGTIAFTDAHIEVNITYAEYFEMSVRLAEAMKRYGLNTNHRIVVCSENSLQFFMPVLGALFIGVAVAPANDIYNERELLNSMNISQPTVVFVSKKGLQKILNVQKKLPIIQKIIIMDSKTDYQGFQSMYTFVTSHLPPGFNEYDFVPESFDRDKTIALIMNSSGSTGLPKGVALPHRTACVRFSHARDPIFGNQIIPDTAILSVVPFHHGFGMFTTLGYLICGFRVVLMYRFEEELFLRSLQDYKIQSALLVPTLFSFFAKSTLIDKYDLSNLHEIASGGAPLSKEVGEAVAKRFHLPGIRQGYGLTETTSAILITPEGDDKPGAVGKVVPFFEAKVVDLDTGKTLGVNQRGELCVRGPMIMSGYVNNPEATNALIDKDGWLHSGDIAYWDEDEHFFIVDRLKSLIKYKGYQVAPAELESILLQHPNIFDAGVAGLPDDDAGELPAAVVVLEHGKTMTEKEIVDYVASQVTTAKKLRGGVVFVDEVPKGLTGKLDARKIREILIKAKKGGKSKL

SMILES	Potency	activity change, negative = inhibition
CCc1ccnc(NC(=O)Nc2ccc(OCc3ccccc3)cc2)c1	–	-2.87% (inactive)
Cc1ccc(Cl)c(NC(=O)CN2CCN(C=O)CC2)c1	–	-0.796% (inactive)
N#CC(C(=O)c1ccc(S(=O)(=O)N2CCCCCC2)cc1)c1nc2ccccc2[nH]1 (stereo not given)	–	-13.5% (inactive)
Cc1ccccc1-c1cc(C(=O)NCC2CC2)n(CC2CC(c3cccnc3)=NO2)n1 (stereo not given)	–	-1.55% (inactive)
CCOc1ccc(NC(=O)CCC(=O)NNC(=O)NC2CCCCC2)cc1	–	1.41% (inactive)
N#C/C(=C1/CCCN1)c1ccccn1	–	0.552% (inactive)
CC(C)Sc1oc(-c2cccs2)nc1S(=O)(=O)c1ccc(Cl)cc1	–	-3.69% (inactive)
CN(CC(=O)Nc1ccc(F)c(F)c1F)C(=O)Cn1cnc2c1c(=O)n(C)c(=O)n2C	–	2% (inactive)
CC(C)CNC(=O)COC(=O)/C=C/c1ccccc1[N+](=O)[O-]	–	-0.249% (inactive)
COc1cccc(NC(=O)CN2C(=O)c3ccccc3Sc3ncccc32)c1	–	-3.31% (inactive)
COc1ccc(OCc2cccc(C(=O)N3CCCC3)c2)cc1	8.49 µM (active)	–
Cc1ccc(-c2cnc(C3CC3)o2)cc1S(=O)(=O)Nc1cccc(C)c1C	–	3.16% (inactive)
CN(C)c1cc[n+](Cc2ccccc2)cc1	–	-1.97% (inactive)
CCOc1ccc(NC(=O)C2CCCN(C(=O)Nc3ccccc3)C2)cc1 (stereo not given)	–	-2.4% (inactive)
COc1cccc(/C=C/C(=O)Nc2ccc3c(c2)OCCO3)c1	0.757 µM (active)	–
CN(CC(=O)Nc1ccc(Cl)c(C(F)(F)F)c1)C(=O)CCC(=O)c1ccccc1	–	-12.1% (inactive)
Cc1ccc(CCNC(=O)c2ccc(CNS(=O)(=O)c3ccc(C)cc3)cc2)cc1	–	-4.15% (inactive)
CCc1ccc(NC(=O)c2nn(-c3ccc(C)cc3)c(=O)n(C)c2=O)cc1	–	-1.09% (inactive)
NS(=O)(=O)c1ccccc1NC(=O)c1c(O)c2ccccc2[nH]c1=O	9.53 µM (active)	–
Cc1ccc(CNC(=O)CCc2c(C)nn(-c3ccc(N4CCCC4)nn3)c2C)cc1	inactive	–
COc1cc2ccccc2cc1C(=O)Nc1ccccc1C	8.49 µM (active)	–
Cc1nc2ccc(C(=O)N3CCSCC3)cc2s1	inactive	–

SMILES	Potency	activity change, negative = inhibition
CCN(CC(=O)Nc1ccccc1C(=O)NC1CC1)Cc1cccs1	–	2.69% (inactive)
Cc1ccc(-n2ncc(C(=O)N(C)Cc3ccccc3)c2-n2cccc2)cc1	–	-10.4% (inactive)
CCc1ccc(NC(=O)Cn2c(=O)n(CCC(=O)NCc3ccc4c(c3)OCO4)c(=O)c3ccccc32)cc1	–	-0.038% (inactive)
C/C(=N\Nc1nc2ccccc2[nH]1)c1cccs1	2.69 µM (active)	–
COc1ccc(N(Cc2ccccc2)S(=O)(=O)c2cccc(C(=O)O)c2)cc1	–	1.17% (inactive)
COc1ccc(NC(=O)CSc2nc3ccccc3[nH]2)cc1	–	-17.5% (inactive)
CCOc1ccc(C(NC(=O)c2cc(OC)c(OC)c(OC)c2)c2cc(Cl)c3cccnc3c2O)cc1 (stereo not given)	–	-4.4% (inactive)
O=C(OCc1ccc(Br)cc1)c1cccc(-c2nnc(-c3ccccc3)o2)c1	–	-4.27% (inactive)
COc1ccc(-c2nc3n(c2Br)CCC3)cc1	7.57 µM (active)	–
CC1=CC2=NC(=O)/C(=C/c3coc4ccccc4c3=O)C(=N)N2O1	–	-16.2% (inactive)
O=C(O)c1ccccc1CSc1nc2ccccc2s1	19 µM (active)	–
Cc1cc2ccccc2n1CCC(=O)O	–	0.677% (inactive)
CC(C)(C)OC(=O)NCCCCCNC(=O)c1nc[nH]c1C(=O)NCc1ccccc1	–	-15.1% (inactive)
COCCNC(=O)CSc1c(C)cnc2c1c(=O)n(C)c(=O)n2C	–	-1.51% (inactive)
CN(Cc1nc2ccc(F)cc2[nH]1)Cc1nc(CC2CC2)no1	–	-2.03% (inactive)
CN(CC(=O)NNC(=O)CNC(=O)c1ccccc1Cl)S(=O)(=O)c1ccc(Cl)cc1	–	-0.0194% (inactive)
CCc1ccc(N2C(=O)CN(S(=O)(=O)CC)CC2(C)C(=O)NC2CCCCC2)cc1 (stereo not given)	–	-6.49% (inactive)
Cc1ccccc1-n1c(=O)c2ccccc2n(Cc2ccc(F)cc2)c1=O	–	4.16% (inactive)
CCc1ccc(-n2nnc(-c3nc(-c4ccccc4)no3)c2C)cc1	2.13 µM (active)	–
Cc1ccc(C(=O)COc2cccc(NC(=O)c3ccco3)c2)cc1	23.9 µM (active)	–
CN(C(=O)Cn1nnc(-c2ccc(F)cc2)n1)C1CCS(=O)(=O)C1 (stereo not given)	–	3.37% (inactive)
COc1ccc2c(c1)CCC/C2=N\OC(=O)c1ccccc1F	12 µM (active)	–

SMILES	Potency	activity change, negative = inhibition
CO/N=C/c1cn(-c2ccc(Cl)cc2)nn1	–	-24.2% (inactive)
Nc1c(Cl)cc(S(N)(=O)=O)cc1S(N)(=O)=O	–	1.02% (inactive)
Cc1ccc2nc(-c3cccc(Br)c3)cc(C(=O)Nn3cnnc3)c2c1	0.536 µM (active)	–
Cc1ccc(NC(=O)CN2C(=O)C(c3ccc(F)cc3)=NC23CCCCCC3)c(C)c1	–	4.17% (inactive)
COc1ccc(/C=C2\SC(=N)N(c3ccc(F)cc3)C2=O)cc1	–	-0.0275% (inactive)
COC(=O)c1ccc(NC(=O)CCc2c(C)nc3c(c(C)nn3-c3ccc(C)cc3)c2C)cc1	–	-4.68% (inactive)
Cc1ccc(/C=C2\CCn3c2nc2cc(C(=O)O)ccc2c3=O)c(C)c1	–	4.09% (inactive)
CCOC(=O)c1cn[nH]c1NC(=S)Nc1ccccc1	2.13 µM (active)	–
O=C(c1cc2c(s1)CCC2)N1CCN(c2ccccc2)CC1	–	-9.22% (inactive)
COc1cccc(N(CC(=O)Nc2cccc(N(C)S(C)(=O)=O)c2)S(C)(=O)=O)c1	–	1.64% (inactive)
O=C(Cn1ncc2c3ccccc3n(Cc3ccccc3)c2c1=O)NC1CCCCCC1	–	-4.42% (inactive)
CCCCSc1ncnc2c1sc1nc(N3CCOCC3)c3c(c12)CCCC3	–	-4.06% (inactive)
Cc1ccc(NC(=O)CN2c3ccccc3S(=O)(=O)c3ccccc32)cc1F	–	-14.8% (inactive)
Cc1ccc(CN(C(=O)COc2ccc(Cl)cc2C)C2CCS(=O)(=O)C2)o1 (stereo not given)	–	4.67% (inactive)
Nc1ccc(N=Nc2ccccc2Cl)c(N)n1	6.01 µM (active)	–
COc1ccc(-c2cc(-c3ccc(F)cc3)nc3c2COc2ccccc2-3)cc1	–	2.55% (inactive)
CC(=O)N1CCc2cc(Br)cc(S(=O)(=O)CCC(=O)NCCc3ccc(Cl)cc3)c21	–	-10.7% (inactive)
COc1ccccc1C(=O)NNC(=O)CCN1C(=O)/C(=C\c2ccccc2)SC1=S	–	2.85% (inactive)
O=C(Nc1nnc(S(=O)(=O)N2CCCCCC2)s1)c1cccc(Br)c1	inactive and 26.9 µM (active)	–
C/C(=N\NC(=O)c1cc(-c2ccc(O)cc2)nc2ccccc12)c1cccnc1	6.01 µM (active)	–
Cc1cccc(-n2ncc(C(=O)N3CCN(c4ccc(Cl)cc4)CC3)c2C2CCN(C(=O)OC(C)(C)C)CC2)c1	–	6.74% (inactive)
